From PubChem BioAssay
For part of these data: Potency and affinity values are given separately. The source made the active and inactive calls.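 How the source made its calls, unless noted: active means dose curve with midpoint inside tested range, moderate steepness, plateau gap beyond fit error, low compound glow and bead-link interference; inactive means the rest.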

How the values were obtained:
[1] = biological target: Cell division control protein 42 homolog (Homo sapiens) (UniProt P60953); assay: activated mutant Cdc42 GTP-binding inhibitors, dose response, biochemical, multiplex bead flow cytometry, Bodipy-FL-GTP (AID 1333;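 active means fitted half-maximal concentration within the tested dose range, moderate curve steepness, a statistically real signal drop, and little compound fluorescence or tag-binding interference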)
Chain of Cell division control protein 42 homolog (Homo sapiens) (P60953 whole entry, looked up): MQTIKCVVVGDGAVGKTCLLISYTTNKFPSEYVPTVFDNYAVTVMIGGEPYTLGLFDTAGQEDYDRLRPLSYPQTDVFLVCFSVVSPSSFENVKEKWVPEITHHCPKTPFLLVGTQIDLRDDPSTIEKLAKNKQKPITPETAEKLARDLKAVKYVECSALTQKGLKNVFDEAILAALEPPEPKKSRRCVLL

[2] = biological target: Cell division control protein 42 homolog (Homo sapiens) (UniProt P60953); assay: wildtype Cdc42 GTP-binding inhibitors, dose response, biochemical, multiplex bead flow cytometry, Bodipy-FL-GTP (AID 1334;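 active means fitted half-maximal concentration within the tested range, moderate curve steepness, significant signal drop, and little compound fluorescence or bead-linkage interference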); details: bead-based flow cytometry, Bodipy-FL-GTP binding to GST-Cdc42; at 100 µM (top of the series) unless noted
[3] = biological target: GTPase HRas (Homo sapiens) (UniProt P01112); assay: inhibitors of GTP binding to wildtype Ras, dose response, biochemical, multiplex bead flow cytometry (AID 1335;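 active means fitted half-maximal concentration within 10 nM to 100 µM, steepness 0.5 to 2, significant signal drop, low assay interference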); details: bead-based flow cytometry, Bodipy-GTP binding to GST-Ras; at 100 µM (top of the series) unless noted
Chain of GTPase HRas (Homo sapiens) (P01112 whole entry, looked up): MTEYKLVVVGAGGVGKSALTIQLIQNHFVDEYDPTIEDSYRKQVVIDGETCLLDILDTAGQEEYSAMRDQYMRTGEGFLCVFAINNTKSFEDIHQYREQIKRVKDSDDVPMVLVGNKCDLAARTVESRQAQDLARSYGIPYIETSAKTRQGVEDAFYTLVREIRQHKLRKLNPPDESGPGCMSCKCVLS

[4] = tested on: Ras-related protein Rab-7a (dog), GTP binding; assay: Rab7 GTP binding inhibitors, potency, dose response, biochemical, wildtype, multiplex bead flow cytometry (AID 1336; call rule not given here)
[5] = biological target: Ras-related C3 botulinum toxin substrate 1 (Homo sapiens) (UniProt P63000); assay: wildtype Rac1 GTP binding inhibitors, dose response, biochemical, multiplex bead flow cytometry (AID 1340); details: GST-Rac1 beads, Bodipy-FL-GTP binding; at 100 µM (top of the series) unless noted
[6] = biological target: GTPase HRas (Homo sapiens) (UniProt P01112); assay: activated Ras mutant GTP binding inhibitors, dose response, biochemical, multiplex bead flow cytometry (AID 1341;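 active means dose-response curve with midpoint inside the tested range, moderate steepness, significant amplitude and little compound fluorescence or bead-attachment interference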;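 further: GST-tagged constitutively activated Ras mutant immobilized on beads and multiplexed with other GTPases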)

SMILES	outcome [1]	fluorescence, percent of control (lower = inhibition) [2] [%]	GTP binding, percent of control [3] [%]	outcome [4]	GTP binding signal, raw median fluorescence (lower = inhibition) (MCF (arbitrary fluorescence units)) [5]	outcome [6]
O=C(C#Cc1ccccc1)c1ccc([N+](=O)[O-])cc1	inactive	25.5	74.2	inactive	264	inactive
O=C(Nc1ccccc1C(=O)N1CCOCC1)C1CCC(=O)N1C1CCCC1 (stereo not given)	inactive	51.3	62.7	inactive	210	inactive
Cc1cccc(Cc2c(C)nc3nc(SCC(=O)O)nn3c2C)c1	inactive	30.6	81.6	inactive	227	inactive
O=C(Nc1cccc(-c2nnc(-c3ccco3)o2)c1)c1ccccc1	inactive	33.7	76.1	inactive	190	inactive
C=CCn1c(-c2csc(-c3ccc(Cl)cc3)n2)n[nH]c1=S	inactive	40.8	89.3	inactive	262	inactive
CCOC(=O)c1c(-c2ccccc2)csc1NC(=O)/C(C#N)=C/c1ccc(O)c(OC)c1	inactive	79.7	85	inactive	233	inactive
c1ccc(-c2onc3c2CCCC3)cc1	inactive	97.3	144	inactive	192	inactive
Cc1ccccc1Nc1cc(C(=O)O)c2ccccc2n1	inactive	62.2	86.6	inactive	32.7	inactive
Cc1ccccc1-n1c(SCc2c(C)noc2C)nnc1-c1cccnc1	inactive	104	179	inactive	195	inactive
CC(=O)c1cc2c(cc1NC(=O)c1cccc(S(=O)(=O)N3CCN(C)CC3)c1)OCO2	inactive	40.9	86.3	inactive	196	inactive
CC(C)(C)C(=O)c1sc2nc(-c3cccs3)cc(C(F)(F)F)c2c1N	inactive	86.4	182	inactive	194	inactive
Cc1ccccc1OCCn1cc(C(=O)O)c2cccc(C)c21	inactive	53.7	200	inactive	53.4	inactive
O=C(O)CC/C(=C\c1ccccc1[N+](=O)[O-])c1nc2ccccc2s1	inactive	30.2	81.6	inactive	248	inactive
COc1cc(N=c2oc3c(C)ncc(CO)c3cc2C(N)=O)cc(OC)c1OC	inactive	26.9	58.2	inactive	139	inactive
CC(C)OCCCn1c(=NC(=O)c2ccncc2)c(C#N)cc2c(=O)n3ccccc3nc21	inactive	88.2	160	inactive	161	inactive
CCC(=O)c1ccc(OCC(=O)O)c(OC)c1	inactive	46.1	121	inactive	64.7	inactive
CCOC(=O)Cn1c(=O)c2c(nc(N3CCCCC3)n2C)n(C)c1=O	inactive	52.2	63.3	inactive	168	inactive
Cc1ccc(N=Nc2c(N)[nH]n3c(=O)cc(C)nc23)cc1	inactive	48.4	61	inactive	0	inactive
Cc1nc2ccc(NC(=O)COc3ccccc3)cc2s1	inactive	37.6	89.8	inactive	271	inactive
N#Cc1ccc2ccn(CC(=O)N3CCCc4ccccc43)c2c1	inactive	40	89.5	inactive	351	inactive

SMILES	outcome [1]	fluorescence, percent of control (lower = inhibition) [2] [%]	GTP binding, percent of control [3] [%]	outcome [4]	GTP binding signal, raw median fluorescence (lower = inhibition) (MCF (arbitrary fluorescence units)) [5]	outcome [6]
COc1ccc(S(=O)(=O)N2CCOCC2)cc1NC(=O)COc1cccnc1[N+](=O)[O-]	inactive	36.2	78.7	inactive	190	inactive
O=C1c2oc3ccc(Br)cc3c(=O)c2C(c2cccc(F)c2)N1CCO (stereo not given)	inactive	36.4	81.2	inactive	276	inactive
COc1ccc(CNCc2ccc(C(=O)O)s2)cc1	inactive	64.9	89.4	inactive	33.5	inactive
Cc1cc(C)n2nc(C(=O)N3CCCC(CNS(=O)(=O)c4cccs4)C3)cc2n1 (stereo not given)	inactive	37.1	85.6	inactive	284	inactive
COc1ccccc1OCCSc1nc2ccccc2n1CC(=O)O	inactive	62.3	87.1	inactive	33.6	inactive
S=c1[nH]nc(-c2ccco2)n1-c1ccccc1Cl	inactive	26.1	60.5	inactive	231	inactive
COc1ccc(-c2csc(NC(=S)NC(=O)c3cccs3)n2)cc1OC	inactive	36.6	78.1	inactive	176	inactive
CO/N=C/NC(=O)NOCc1ncc(C(F)(F)F)cc1Cl	inactive	38.1	86.2	inactive	295	inactive
COc1ccc(C(=O)Nn2c(SCC(=O)c3ccccc3)nc3ccccc3c2=O)cc1	inactive	71.5	119	inactive	135	inactive
CCN(CC)c1ccc(/C=c2/sc3nnc(-c4ccccc4C)n3c2=O)cc1	inactive	120	123	inactive	236	inactive
CC1=C(C(=O)Nc2ccccc2)C(c2ccc(Cl)cc2)n2c(s/c(=C/c3cccc(OCC(=O)O)c3)c2=O)=N1 (stereo not given)	inactive	26.5	75.3	inactive	176	inactive
Cc1ccccc1-c1nnc(NC(=O)c2ccc(N3C(=O)CCC3=O)cc2)s1	inactive	48.6	65.8	inactive	236	inactive
O=c1nc2c(O)cccn2c2c1c(=O)[nH]c1ccccc12	inactive	33.4	44.6	inactive	93	inactive
Cc1nnc(N2CCOCC2)c2nn(-c3ccccc3)c(C)c12	inactive	58.1	71.2	inactive	198	inactive
Cc1ccc(S(=O)(=O)c2cc3c(=O)n4ccccc4nc3n(C)c2=N)cc1	inactive	31.2	65.8	inactive	158	inactive
O=c1c2ccccc2nc2c3ccccc3c(NCc3cccnc3)nn12	inactive	27.9	71.5	inactive	157	inactive
CC(=O)NC1CC2CCCC(C1)N2C(=O)Nc1ccc(Cl)c(C(F)(F)F)c1 (stereo not given)	inactive	91.1	146	inactive	174	inactive
NC(=O)N=Nc1c(O)[nH]c2c(Br)cc(Br)cc12	inactive	37.2	81.4	inactive	213	inactive
CCOC(=O)c1c2c3c(c(Cl)ccc3[nH]c1=O)C(=O)c1ccccc1-2	inactive	19.1	46.2	inactive	103	inactive
COc1ccc(/C=N/n2c(N)c(S(=O)(=O)c3cccs3)c3nc4ccccc4nc32)cc1OC	inactive	37.1	49.3	inactive	118	inactive

SMILES	outcome [1]	fluorescence, percent of control (lower = inhibition) [2] [%]	GTP binding, percent of control [3] [%]	outcome [4]	GTP binding signal, raw median fluorescence (lower = inhibition) (MCF (arbitrary fluorescence units)) [5]	outcome [6]
O=C(CN1CCN(CCOCCO)CC1)N1c2ccccc2Sc2ccc(Cl)cc21	inactive	37.7	82.2	inactive	266	inactive
Cc1no[n+]([O-])c1COc1cccc(/C=C2\N=C(c3ccccc3)OC2=O)c1	inactive	46.6	60.8	inactive	184	inactive
CSc1nnc(-c2cc(Br)ccc2N=Cc2c(C)[nH]n(-c3ccccc3)c2=O)c(=O)[nH]1	inactive	24.2	67.4	inactive	183	inactive
Oc1ccc(NC(=S)N=Nc2c(O)[nH]c3ccc(Br)cc23)cc1	inactive	33.1	78.4	inactive	200	inactive
Nc1nc(CN2CCN(c3ccccc3F)CC2)nc(N2CCCc3ccccc32)n1	inactive	28.5	69.6	inactive	210	inactive
COc1ccc(NC(=S)N(CCN(C)C)C(C)c2ccco2)cc1Cl (stereo not given)	inactive	49.2	60.4	inactive	210	inactive
Cc1noc(C)c1COc1cccc(C(=O)NCc2ccccc2Cl)c1	inactive	91.7	163	inactive	186	inactive
COc1ccc(OC)c(C(C(=O)NCc2ccco2)N(C(=O)Cn2nnc3ccccc32)C2CC2)c1 (stereo not given)	inactive	47.2	58	inactive	0	inactive
O=C(NCc1cccnc1)c1cccn2c(=O)c3sccc3nc12	inactive	32.5	74.9	inactive	162	inactive
COc1ccccc1CNCc1sc(C(=O)O)cc1C	inactive	61.8	85.7	inactive	35.2	inactive
COc1ccc(C(=O)O)c(OCc2ccccc2Br)c1	inactive	59.6	171	inactive	56.1	inactive
CCN(CC)c1ccc(/C=c2\sc3nnc(-c4ccccc4Cl)n3c2=O)cc1	inactive	117	128	inactive	225	inactive
CN1CCc2nc3ccc(Cl)cc3c(-c3ccccc3Cl)c2C1	inactive	37.3	81.8	inactive	257	inactive
O=C(C#Cc1ccc(-c2ccccc2)cc1)c1ccc([N+](=O)[O-])cc1	inactive	44.5	196	inactive	51.8	inactive
CCC(C)(C)c1ccc(OCCCC[n+]2ccccc2)c(C(C)(C)CC)c1	inactive	32.7	78.7	inactive	278	inactive
O=C(O)c1cc([N+](=O)[O-])ccc1NCc1ccccc1Cl	inactive	96.9	112	inactive	84.1	inactive
N#Cc1ccc(OCc2ccc(C(=O)O)o2)cc1	inactive	63.6	87.2	inactive	37.7	inactive
CSc1ccc(/C=N/NC(=O)c2cc(O)cc(O)c2)cc1	inactive	33.1	58.6	inactive	160	inactive
NS(=O)(=O)c1ccc(-c2ccc(/C=C3\C(=O)Nc4cc(Cl)ccc43)o2)cc1	inactive	38	78.4	inactive	152	inactive
Cc1cc(OCCn2cc(C(=O)O)c3ccccc32)ccc1Cl	inactive	58.3	84.4	inactive	28.3	inactive
